According to PubChem BioAssay (NCATS):
Records with an inconclusive call do not appear. Active and inactive are the calls of the source. Unless noted, calls come from the whole dose curve; as a rule, active = well fitted curve in the direction sought with a large enough effect; inconclusive = small, poorly fitted or top-dose-only effect, or another doubt; inactive = no such curve, though single readings can be large; an effect the other way counts as inactive or inconclusive.

Legend:
[1] = qHTS drug screen for cell cycle checkpoint inhibitors in PARPi-resistant BRCA-mutant ovarian cancer cell lines. (AID 1963452; calls by dose curve); conditions: PEO1/OlaR viability, CellTiter-Glo luminescence, 96 h, stronger effect = lower value
Outline: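 PEO1, PEO4 and PEO1/OlaR ovarian cancer cells, 600 per well, exposed 96 h at 37C to a dilution series. Viability read by CellTiter-Glo luminescence, normalized to DMSO and empty wells; activity summarized as Z-AUC.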

[2] = target: Cytochrome P450 2C9 (Homo sapiens) (UniProt P11712); test: qHTS for inhibitors of CYP2C9 against the NCATS DSHEA and TCM libraries (AID 1919973); conditions: recombinant CYP2C9 enzyme activity, luminescence; series mostly up to 34.1 µM;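 note: luminogenic pro-luciferin CYP2C9 substrate turned into luciferin with NADPH regeneration; % is set by controls: 0 for no effect and ±100 for the full control effect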
Cytochrome P450 2C9 (Homo sapiens), sequence (P11712 whole entry, looked up, canonical isoform): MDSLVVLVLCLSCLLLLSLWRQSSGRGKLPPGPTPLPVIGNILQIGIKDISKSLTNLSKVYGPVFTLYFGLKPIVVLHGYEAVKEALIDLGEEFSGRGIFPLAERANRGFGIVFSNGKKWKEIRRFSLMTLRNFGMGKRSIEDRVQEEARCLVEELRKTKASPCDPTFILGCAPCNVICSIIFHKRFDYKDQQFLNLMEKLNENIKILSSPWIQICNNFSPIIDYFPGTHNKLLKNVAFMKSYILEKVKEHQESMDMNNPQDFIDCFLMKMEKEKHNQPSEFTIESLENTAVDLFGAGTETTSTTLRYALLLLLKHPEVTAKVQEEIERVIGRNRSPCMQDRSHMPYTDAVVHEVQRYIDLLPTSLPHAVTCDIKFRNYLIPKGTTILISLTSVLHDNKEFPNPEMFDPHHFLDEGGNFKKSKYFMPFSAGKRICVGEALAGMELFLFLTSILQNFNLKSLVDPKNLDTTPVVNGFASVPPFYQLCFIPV
Outline: (§1)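 Each CYP isoform and its pro-luciferin substrate, at isoform-specific final concentrations, were preincubated 15 min at RT with substances. NADPH regeneration solution (1x) started a 30-45 min reaction, and P450-Glo luminescence was read.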

[3] = target: Cytochrome P450 2C19 (Homo sapiens) (UniProt P33261); test: qHTS for inhibitors of CYP2C19 against the NCATS DSHEA and TCM libraries (AID 1919974); conditions: CYP2C19 enzyme inhibition, luminescence qHTS; series mostly up to 34.1 µM;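 note: luminescence from luciferin released by CYP2C19 oxidation of a pro-luciferin substrate; potency is the fitted concentration of half-maximal effect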
Cytochrome P450 2C19 (Homo sapiens), sequence (P33261 whole entry, looked up): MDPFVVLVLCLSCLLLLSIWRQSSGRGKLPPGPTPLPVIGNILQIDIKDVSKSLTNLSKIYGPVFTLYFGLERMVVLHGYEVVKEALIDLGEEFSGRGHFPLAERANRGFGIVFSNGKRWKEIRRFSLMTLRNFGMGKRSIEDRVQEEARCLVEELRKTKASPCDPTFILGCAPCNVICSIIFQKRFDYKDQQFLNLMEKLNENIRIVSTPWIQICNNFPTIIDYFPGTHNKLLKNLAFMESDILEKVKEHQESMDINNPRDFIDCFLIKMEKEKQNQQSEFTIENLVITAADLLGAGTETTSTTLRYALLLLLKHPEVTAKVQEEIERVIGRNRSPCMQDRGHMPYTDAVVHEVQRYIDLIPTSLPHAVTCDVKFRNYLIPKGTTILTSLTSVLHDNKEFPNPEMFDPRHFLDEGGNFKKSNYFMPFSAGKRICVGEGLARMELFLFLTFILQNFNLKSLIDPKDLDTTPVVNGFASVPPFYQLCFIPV
Outline: as §1

[4] = KB-3-1 P-gp reporter qHTS against the NCATS DSHEA and TCM libraries (AID 1919975); conditions: KB-3-1 parental cells, CellTiter-Glo luminescence viability, 72 h; series mostly up to 26.1 µM; note: 0% is about no effect
Outline: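 Cell viability qHTS: 500 KB-3-1 cells/well, substances in titration, ~72 h, 37C; luminescent CellTiter-Glo read.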

[5] = target: Cytochrome P450 1A2 (Homo sapiens) (UniProt P05177); test: qHTS for inhibitors of CYPIA2 against the NCATS DSHEA and TCM libraries (AID 1919976); conditions: recombinant CYP1A2 enzyme activity, luminescence; series mostly up to 37 µM; note: potency is the fitted concentration of half-maximal effect
Cytochrome P450 1A2 (Homo sapiens), sequence (P05177 whole entry, looked up): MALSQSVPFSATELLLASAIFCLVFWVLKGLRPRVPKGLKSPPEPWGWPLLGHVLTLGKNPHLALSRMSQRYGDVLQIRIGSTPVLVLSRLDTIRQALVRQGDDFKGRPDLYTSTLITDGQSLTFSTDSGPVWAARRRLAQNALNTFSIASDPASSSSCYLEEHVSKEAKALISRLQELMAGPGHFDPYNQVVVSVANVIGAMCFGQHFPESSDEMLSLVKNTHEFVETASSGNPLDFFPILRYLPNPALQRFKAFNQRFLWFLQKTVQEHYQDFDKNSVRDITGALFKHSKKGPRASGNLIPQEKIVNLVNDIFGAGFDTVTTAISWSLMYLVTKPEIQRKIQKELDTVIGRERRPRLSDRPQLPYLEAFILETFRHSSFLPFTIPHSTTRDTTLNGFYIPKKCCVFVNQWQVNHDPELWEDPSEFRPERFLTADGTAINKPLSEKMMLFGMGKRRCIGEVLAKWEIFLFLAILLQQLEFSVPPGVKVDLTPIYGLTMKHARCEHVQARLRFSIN
Outline: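 Reaction started with 1x NADPH regeneration solution and run 30-45 min, room temperature, protected from light, after compounds sat 15 min with CYP1A2 and pro-luciferin substrate. P450-Glo detection gave luminescence; furafylline served as control.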

[6] = qHTS Counterscreen for compound interference against the NCATS DSHEA and TCM libraries (AID 1919978); conditions: firefly luciferase detection reagent interference, luminescence;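 note: compounds preincubated with 1 µM D-luciferin or buffer before detection reagent; % of control where 0% means no effect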
Outline: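 Interference check: test samples were incubated with D-luciferin (final 1 uM) or buffer only for 15 min, room temperature, in a qHTS titration up to 39.8 uM, then developed with detection reagent and read by luminescence.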

[7] = Dual reporter qHTS for agonist of Pregnane X Receptor (hPXR) against the NCATS DSHEA and TCM libraries: Fluorescence readout (AID 1920058); conditions: PXR dual reporter cells; series mostly up to 40 µM; note: 0% is about no effect
Outline: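 Viability readout (CellTiter-Fluor, 405/540 nm, 1 h) from agonist-mode PXR dual reporter in hPXR-Luc HepG2 cells. Substances ~24 h, 37 °C, 5% CO2; rifampicin reference, tetraoctyl ammonium bromide cytotoxic control.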

[8] = target: Nuclear receptor subfamily 1 group I member 2 (Homo sapiens) (UniProt O75469); test: Dual reporter qHTS for agonist of Pregnane X Receptor (hPXR) against the NCATS DSHEA and TCM libraries: Luminescence readout (AID 1920059); conditions: hPXR dual reporter cells, luciferase luminescence agonist; series mostly up to 40 µM; note: 0% is about no effect
Nuclear receptor subfamily 1 group I member 2 (Homo sapiens), sequence (O75469 whole entry, looked up): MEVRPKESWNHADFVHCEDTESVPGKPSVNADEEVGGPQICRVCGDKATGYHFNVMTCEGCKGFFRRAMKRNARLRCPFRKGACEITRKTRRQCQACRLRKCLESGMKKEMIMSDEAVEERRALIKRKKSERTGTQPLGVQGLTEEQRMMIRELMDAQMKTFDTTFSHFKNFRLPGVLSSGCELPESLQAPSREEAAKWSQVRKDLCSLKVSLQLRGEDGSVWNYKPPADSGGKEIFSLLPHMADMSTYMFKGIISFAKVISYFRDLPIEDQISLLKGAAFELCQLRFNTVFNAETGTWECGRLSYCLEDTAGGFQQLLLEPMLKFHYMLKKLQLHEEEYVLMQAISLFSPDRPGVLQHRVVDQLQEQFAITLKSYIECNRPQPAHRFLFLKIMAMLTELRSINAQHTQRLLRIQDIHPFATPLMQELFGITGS
Outline: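 hPXR-Luc HepG2 cells, 2000/well in 5% charcoal-stripped FBS medium, attached 5 h, then exposed 24 h at 37C to compounds. Viability by CellTiter-Fluor, then luciferase luminescence with ONE-Glo.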

[9] = target: Nuclear receptor subfamily 1 group I member 2 (Homo sapiens) (UniProt O75469); test: Dual reporter qHTS for antagonist of Pregnane X Receptor (hPXR) against the NCATS DSHEA and TCM libraries: Luminescence Readout (AID 1920060); conditions: hPXR dual reporter cells, luciferase luminescence, antagonist mode; series mostly up to 40 µM;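 note: HepG2 cells carrying hPXR luciferase reporter stimulated with rifampicin at 2 µM; 0% is about no effect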
Outline: (§2)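 hPXR-Luc HepG2 cells exposed 24 h at 37 C to compounds with 2 uM rifampicin in antagonist mode; luciferase luminescence measured by ONE-Glo, with CellTiter-Fluor viability read beforehand.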

[10] = Dual reporter qHTS for antagonist of Pregnane X Receptor (hPXR) against the NCATS DSHEA and TCM libraries: Fluorescence Readout (AID 1920061); conditions: PXR dual reporter cells, antagonist mode; series mostly up to 40 µM; note: 0% is about no effect
Outline: as §2

[11] = qHTS profiling for inhibitors of Plasmodium falciparum proliferation (AID 504749); note: potency is the fitted concentration of half-maximal effect;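 for activity, negative = inhibition: 0% = DMSO vehicle and full inhibition = artemisinin control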; for all read-outs here: nearly all actives have a fitted effect of over 60% in size; conditions: P. falciparum in erythrocytes, SYBR Green DNA, 72 h; for activity, negative = inhibition: at 28.7 µM (top of the series)
Outline: (§3)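 Each compound contacts P. falciparum-infected red blood cells for 72 h at 37 C; lysis buffer (Tris, EDTA, saponin, Triton X, SYBR Green I) is added and fluorescence measured next morning; values normalized to controls.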

3D7 = test: as above; conditions: P. falciparum in erythrocytes, SYBR Green DNA, 72 h; series mostly up to 28.7 µM
Outline: as §3

7G8 = test: as above; conditions: P. falciparum in erythrocytes, SYBR Green DNA, 72 h; series mostly up to 28.7 µM
Outline: as §3

AA1029 = test: as above; conditions: P. falciparum in erythrocytes, SYBR Green DNA, 72 h; series mostly up to 28.7 µM
Outline: as §3

AS120 = test: as above; conditions: P. falciparum in erythrocytes, SYBR Green DNA, 72 h; series mostly up to 28.7 µM
Outline: as §3

ATS189 = test: as above; conditions: P. falciparum in erythrocytes, SYBR Green DNA, 72 h; series mostly up to 28.7 µM
Outline: as §3

ATS95 = test: as above; conditions: P. falciparum in erythrocytes, SYBR Green DNA, 72 h; series mostly up to 28.7 µM
Outline: as §3

C2A = test: as above; conditions: P. falciparum in erythrocytes, SYBR Green DNA, 72 h; series mostly up to 28.7 µM
Outline: as §3

CP185 = test: as above; conditions: P. falciparum in erythrocytes, SYBR Green DNA, 72 h; series mostly up to 28.7 µM
Outline: as §3

CP191 = test: as above; conditions: P. falciparum in erythrocytes, SYBR Green DNA, 72 h; series mostly up to 28.7 µM
Outline: as §3

[12] = measured here: PEO1 parental Z-AUC

For `CC1(C)O[C@@H]2C[C@H]3[C@@H]4CCC5=CC(=O)C=C[C@]5(C)[C@@]4(F)[C@@H](O)C[C@]3(C)[C@]2(C(=O)CO)O1`, the Z-AUC [1] was 0.569 (inactive), the Z-AUC [1, 12] was 1.66 and the Z-AUC ([1]; measured here: PEO4 Z-AUC) was 0.813.

With `O=C(O)CCCC[C@@H]1SC[C@@H]2NC(=O)N[C@@H]21` the outcome [2] was “inactive”, the Potency [3] was 3.55 µM (active) and the outcome [4] was “inactive”. The Potency [5] was 3.98 µM (active), the max response [6] was 3.76% (inactive) and the outcome [7] was “inactive”. For the same molecule, the outcome [8] was “inactive”, the outcome [9] was “inactive” and the outcome [10] was “inactive”.

For `O=[N+]([O-])c1cncn1CCN1CCOCC1`, the Z-AUC [1] was 1.32 (inactive), the Z-AUC [1, 12] was 1.34 and the Z-AUC ([1]; measured here: PEO4 Z-AUC) was 1.02.

For `CCCCCCCCCCCCCCCC[N+](C)(C)Cc1ccccc1`, the Potency ([11]; parasite line A) was 1.26 µM (active), the Potency ([11]; parasite line B) was 5.62 µM (active) and the Potency (3D7) was 3.98 µM (active). For the same molecule, the Potency (7G8) was 3.16 µM (active), the Potency (AA1029) was 3.16 µM (active) and the Potency (AS120) was 1 µM (active). The Potency (ATS189) was 3.55 µM (active), the Potency (ATS95) was 3.55 µM (active) and the Potency (C2A) was 10 µM (active). For the same molecule, the Potency (CP185) was 0.501 µM (active) and the Potency (CP191) was 1 µM (active).

For `Nc1ccc2cc3ccc(N)cc3nc2c1`, the Potency (7G8) was 2.24 µM (active).

With `CN1CC(=O)N2[C@H](c3ccc4c(c3)OCO4)c3[nH]c4ccccc4c3C[C@@H]2C1=O` the Z-AUC [1] was 0.983 (inactive), the Z-AUC [1, 12] was 0.823 and the Z-AUC ([1]; measured here: PEO4 Z-AUC) was 0.783.

In the case of `O=C1NC(=O)/C(=C/c2ccc3c(c2)OC(F)(F)O3)S1`, the Z-AUC [1] was -0.958 (inactive), the Z-AUC [1, 12] was -0.173 and the Z-AUC ([1]; measured here: PEO4 Z-AUC) was -0.926.

In the case of `Nc1ncnc2nc[nH]c12`, the activity, negative = inhibition ([11]; parasite line A) was -12.9% (inactive), the activity, negative = inhibition ([11]; parasite line B) was -6.26% (inactive) and the Potency (3D7) was “inactive”. The Potency (7G8) was “inactive”, the Potency (AA1029) was “inactive” and the Potency (AS120) was “inactive”. The Potency (ATS189) was “inactive”, the Potency (ATS95) was “inactive” and the Potency (C2A) was “inactive”. For the same molecule, the Potency (CP185) was “inactive” and the Potency (CP191) was “inactive”.

For `O=C(Nc1ccc(S(=O)(=O)N2CCOCC2)cc1)c1cc(Cl)ccc1NS(=O)(=O)c1ccc(Cl)s1`, the Z-AUC [1] was 1.19 (inactive), the Z-AUC [1, 12] was 0.998 and the Z-AUC ([1]; measured here: PEO4 Z-AUC) was 1.36.

For `CCN(CC)CCOc1ccc(/C(=C(\Cl)c2ccccc2)c2ccccc2)cc1`, the Z-AUC [1] was -0.751 (inactive), the Z-AUC [1, 12] was -0.39 and the Z-AUC ([1]; measured here: PEO4 Z-AUC) was -0.613.

For `CCC1=C[C@@H]2CN(C1)Cc1c([nH]c3ccccc13)[C@@](C(=O)OC)(c1cc3c(cc1OC)N(C)[C@H]1[C@@](O)(C(=O)OC)[C@H](OC(C)=O)[C@]4(CC)C=CCN5CC[C@]31[C@@H]54)C2`, the Z-AUC [1] was -1.05 (inactive), the Z-AUC [1, 12] was -1.03 and the Z-AUC ([1]; measured here: PEO4 Z-AUC) was -1.04.

For `CC(NCCC(c1ccccc1)c1ccccc1)c1ccccc1` (stereo not given), the Potency (7G8) was 2.24 µM (active), the Potency (AA1029) was 12.6 µM (active) and the Potency (AS120) was 11.2 µM (active). For the same molecule, the Potency (ATS95) was 11.2 µM (active), the Potency (C2A) was 10 µM (active) and the Potency (CP185) was 8.91 µM (active). For the same molecule, the Potency (CP191) was 10 µM (active).

For `CN1CCC(Nc2ncc3ncnc(Nc4ccc(F)c(Cl)c4)c3n2)CC1`, the Potency ([11]; parasite line A) was 8.91 µM (active), the Potency ([11]; parasite line B) was 10 µM (active) and the Potency (7G8) was 2.51 µM (active). For the same molecule, the Potency (AA1029) was 10 µM (active) and the Potency (C2A) was 11.2 µM (active).

For `CCCCCCCCCCCCCCCC[n+]1ccccc1`, the Potency ([11]; parasite line A) was 6.31 µM (active), the Potency ([11]; parasite line B) was 6.31 µM (active) and the Potency (3D7) was 4.47 µM (active). The Potency (7G8) was 5.01 µM (active), the Potency (AA1029) was 5.01 µM (active) and the Potency (AS120) was 7.94 µM (active). The Potency (ATS189) was 6.31 µM (active), the Potency (ATS95) was 7.94 µM (active) and the Potency (C2A) was 4.47 µM (active). For the same molecule, the Potency (CP185) was 7.94 µM (active) and the Potency (CP191) was 4.47 µM (active).

With `O=[N+]([O-])c1ccc(O)c2ncccc12` the Z-AUC [1] was -0.66 (inactive), the Z-AUC [1, 12] was -0.828 and the Z-AUC ([1]; measured here: PEO4 Z-AUC) was -1.06. For the same molecule, the Potency (3D7) was 11.2 µM (active), the Potency (7G8) was 11.2 µM (active) and the Potency (AS120) was 10 µM (active). For the same molecule, the Potency (C2A) was 12.6 µM (active) and the Potency (CP191) was 12.6 µM (active).

With `O=C(O)C(=O)Nc1cccc(-c2nn[nH]n2)c1` the Z-AUC [1] was 0.0028 (inactive), the Z-AUC [1, 12] was 0.552 and the Z-AUC ([1]; measured here: PEO4 Z-AUC) was 0.459.

With `C[C@H]1C[C@@H]2[C@H]([C@@H](O)C[C@@]3(C)[C@H]2CC[C@]3(O)C(=O)CO)[C@@]2(C)C=CC(=O)C=C12` the Z-AUC [1] was -1.46 (inactive), the Z-AUC [1, 12] was -0.672 and the Z-AUC ([1]; measured here: PEO4 Z-AUC) was -1.34.
